Screens deposited in PubChem BioAssay by several laboratories.
Only some compounds are listed: those with a hit (about 3.2% of all), similar ones and a draw of the others.
DAGLB inh: DAGLB lipase inhibitors, primary screen, biochemical, fluorescence, HTS; Diacylglycerol lipase-beta (Homo sapiens), Q8NCG7; HEK293T DAGLB membrane lysate, EnzChek fluorogenic substrate; inhibition, % at 5.17 µM; 340,000 compounds, 0.059% hits; AID 504411, 2011; in the data active = inhibition above about 34%;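 note: 0% = enzyme with vehicle and 100% = wells lacking enzyme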
Target sequence (Q8NCG7 whole entry, looked up): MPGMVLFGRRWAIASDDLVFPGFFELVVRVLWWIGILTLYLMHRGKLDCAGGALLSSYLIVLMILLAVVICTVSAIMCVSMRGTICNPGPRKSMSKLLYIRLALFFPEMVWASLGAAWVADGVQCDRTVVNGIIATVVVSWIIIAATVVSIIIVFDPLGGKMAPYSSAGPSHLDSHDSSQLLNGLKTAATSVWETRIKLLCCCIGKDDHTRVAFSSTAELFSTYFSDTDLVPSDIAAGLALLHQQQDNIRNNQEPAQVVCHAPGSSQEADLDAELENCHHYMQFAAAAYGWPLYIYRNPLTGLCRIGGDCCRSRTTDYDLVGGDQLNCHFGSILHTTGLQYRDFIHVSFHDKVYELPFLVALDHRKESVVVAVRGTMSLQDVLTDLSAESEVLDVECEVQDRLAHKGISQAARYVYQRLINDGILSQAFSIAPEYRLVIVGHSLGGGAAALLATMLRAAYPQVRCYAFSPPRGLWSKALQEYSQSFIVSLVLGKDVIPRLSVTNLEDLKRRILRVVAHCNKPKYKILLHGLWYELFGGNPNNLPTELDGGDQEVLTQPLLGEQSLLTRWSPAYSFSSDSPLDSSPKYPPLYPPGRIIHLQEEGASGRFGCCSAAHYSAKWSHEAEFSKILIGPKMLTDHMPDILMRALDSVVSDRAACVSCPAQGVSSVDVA
MsrA act: bovine MsrA enzyme activators, primary screen, biochemical, absorbance, HTS; activation, % at 10.6 µM; 360,000 compounds, 0.3% hits; purified bovine MsrA, absorbance read-out; in the data active = activation above about 7.5%;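 note: 0% = vehicle and 100% = reference activator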
rCAG RNA binder: binders of r(CAG) RNA repeats, primary screen, biochemical, fluorescence | inhibition, % at 3 µM | r(CAG) RNA repeat, TO-PRO-1 dye displacement fluorescence | 370,000 compounds, 1.3% hits | AID 651821, 2012;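 active = inhibition above the plate cutoff, the mean of all test compounds on that plate plus 3 SD, cut at about 35% in these data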;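 note: 0% = DMSO alone and 100% = 100 µM mitoxantrone as full dye displacement; higher means more dye released from RNA so lower well fluorescence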
MsrA inhibitor: bovine MsrA enzyme inhibitors, primary screen, biochemical, absorbance, HTS; Methionine sulfoxide reductase A (Bos taurus); purified bovine MsrA, absorbance read-out; inhibition, % at 15.5 µM; 360,000 compounds, 0.75% hits; AID 651718, 2012; in the data active = inhibition above about 4.5%;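 note: 0% = vehicle wells with enzyme and 100% = reference inhibitor wells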
Pemphigus Ab inh: inhibitors of pemphigus antibody binding to DSG3, primary screen, biochemical, bead-based, flow cytometry, scFv-GFP; binding (percent of control), % at 10 µM; Desmoglein-3 (Homo sapiens), P32926; DSG3-coupled beads, scFv-anti-DSG3-GFP binding; stronger effect = lower value; 310,000 compounds, 0.48% hits;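 active = binding more than 3 SD below its plate's average and above zero; inconclusive = below that plate limit but binding exactly zero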
NadD inh: inhibitors of S. aureus NadD, primary screen, biochemical, colorimetric, uHTS; Nicotinate-nucleotide adenylyltransferase NadD (Staphylococcus aureus N315); purified NadD enzyme, colorimetric absorbance read-out; inhibition, % at 20 µM; 360,000 compounds, 0.78% hits; in the data active = inhibition above about 26%
MsrA activ conf: bovine MsrA activators, retest, confirmation, biochemical, absorbance, HTS; shares compounds with MsrA act; purified bovine MsrA, absorbance read-out; activation, % at 10.6 µM; 1,000 compounds, 12% hits; in the data active = activation above about 4%;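 note: enzyme coupled to thioredoxin and thioredoxin reductase with NADPH; 0% = vehicle wells and 100% = reference activator wells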
* marks the source's active call; other numbers are inactive results; u = inconclusive; x = no result given.

SMILES	DAGLB inh	MsrA act	rCAG RNA binder	MsrA inhibitor	Pemphigus Ab inh	NadD inh	MsrA activ conf
CCCCNC(=O)C[C@H]1C[C@@]2(C(=O)OC)C(=C[C@H](C(C)C)O[C@@H]2C2CC2)N(CCc2ccc(OC)c(OC)c2)C1=O	x	x	0.7	x	x	x	x
CC(C)C[C@H]1COc2cc(N3CC[C@@H](O)C3)ccc2S(=O)(=O)N1	x	9.9*	1.7	-0.3	x	-0.2	0.4
CCOC(=O)[C@]12CCC=C1N(Cc1ccccc1)C(=O)[C@H](CC(=O)NCc1ccccc1)C2	x	1.7	0.0	0.4	x	2.7	x
O=C(O)COc1ccc(-c2nnn(CC(=O)O)n2)cc1	1.7	-6.0	1.8	-1.1	97.6	3.3	x
CCN1CCN(c2ccc(S(=O)(=O)N3CCCCC3)cc2NC(=O)c2cccc(C)c2)CC1	0.7	9.3*	-2.1	-0.5	102.7	-2.2	-1.8
COc1ccccc1Nc1n[nH]c(=S)s1	0.2	8.9*	-0.9	2.1	x	14.6	1.0
C=CCN(C(=O)[C@@H](CCCC)[C@@H](O)c1ccc(C(C)=O)cc1)c1ccccc1	x	x	-0.9	x	x	x	x
NC(=O)c1cccc(-c2ccnc3c2CC(C(=O)Nc2cccc(Oc4ccccc4)c2)O3)c1 (stereo not drawn)	x	0.3	x	x	x	10.0	x
CCOC(=O)c1[nH]c2ccc(F)cc2c1NC(=O)CN1CCN(C/C=C/c2ccccc2)CC1	-5.2	10.1*	-3.7	0.1	105.4	0.7	-0.9
C#CCNC(=O)C[C@H]1C[C@@]2(C(=O)OC)C(=C[C@H](COCc3ccccc3)O[C@@H]2C)N(Cc2ccccc2)C1=O	x	x	5.4	x	x	x	x
Cc1nnc(N/N=C/c2ccccc2O)n1N	-1.0	8.8*	-3.9	-0.2	100.5	8.9	-1.4
COc1ccc(-c2noc(N3CCC(C(=O)NCCCN4CCCC(C)C4)CC3)n2)cc1 (stereo not drawn)	-2.3	8.7*	2.8	-0.7	110.4	-6.8	0.2
CC(C)Cn1[nH]c2c3c(ccc2c1=O)C(=O)c1ccccc1C3=O	10.6	7.8*	x	x	108.6	-3.6	3.2
O=C(Nc1ccc(S(=O)(=O)Nc2nccs2)cc1)c1ccc(F)cc1	4.3	-1.0	7.9	-0.9	x	0.8	x
CCN1Cc2nnn(Cc3ccc(C)cc3)c2-c2ccccc2S1(=O)=O	x	x	-0.4	x	x	x	x
C=C1CCC[C@]2(C)C[C@H]3OC(=O)C(CN(C)CC(OC)OC)[C@H]3CC12 (stereo partly drawn)	-0.1	8.7*	-10.4	-0.2	97.4	-8.7	-1.5
O=C1C=CC(c2c[nH]c3ccccc23)CC1 (stereo not drawn)	x	-3.6	5.4	1.6	x	12.4	x
COc1ccc(C(=O)NCc2nnc(SCC(=O)N3CCc4ccccc43)n2CCc2ccccc2)cc1	0.0	-2.7	3.1	-0.5	101.8	3.4	x
CC1=C(C(N)=O)C(c2ccc(Cl)c(Cl)c2)n2ncnc2N1 (stereo not drawn)	-2.4	7.9*	-0.3	0.5	113.0	1.2	-0.9
Cc1c(NC(=O)c2ccc(C(C)(C)C)cc2)cccc1[N+](=O)[O-]	-4.2	10.9*	-1.8	1.5	106.9	-5.6	-1.0
Cc1csc(SCC(=O)c2c(N)n(C)c(=O)n(C)c2=O)n1	-0.1	9.7*	-2.1	-0.1	112.5	-2.6	-1.7
CCCN1CCN(C(=O)CS(=O)(=O)Cc2nc(-c3cccc(OC)c3)oc2C)CC1	0.5	9.3*	-12.3	-1.0	77.8	-1.3	-1.6
NC(=S)c1csc(CCNC(=O)c2ccccc2)n1	-6.5	-3.9	0.5	2.0	95.3	0.0	x
CC(NC(=S)Nc1c(Br)cccc1OC(F)F)C(C)(C)C (stereo not drawn)	-3.2	9.0*	-6.7	-0.5	107.4	-4.7	-0.3
COc1ccc(NC(=O)COC(=O)Cc2coc3cc(OC)ccc23)c(OC)c1	-4.6	8.0*	2.4	-0.1	130.2	-4.8	-1.0
SMILES	DAGLB inh	MsrA act	rCAG RNA binder	MsrA inhibitor	Pemphigus Ab inh	NadD inh	MsrA activ conf
CC(C)[C@H](NC(=O)c1ccccc1Cl)C(=O)Nc1ccc(S(=O)(=O)Nc2nccs2)cc1	3.2	-1.6	31.9	0.0	102.1	8.1	x
Cc1cccc(C)c1OCC(=O)NNC(=O)CNC(=O)c1ccc(OC(F)F)cc1	0.6	8.1*	0.1	-0.6	97.7	1.1	-1.4
O=C(C[n+]1cc(-c2ccccc2)n2c1CCC2)c1cccs1	0.1	8.9*	2.7	2.2	100.7	-1.8	0.0
CO/N=C/c1ccc(N2CCCC2)c([N+](=O)[O-])c1	5.8	17.2*	-2.7	2.9	110.1	-5.8	5.8*
COc1ccccc1CC(=O)Nc1ccc(S(=O)(=O)N(C)C2CCN(C)CC2)cc1	-0.6	-4.8	-0.3	0.3	103.0	-5.3	x
COc1ccc(Cn2nnnc2C(c2cccs2)N2CCOCC2)cc1 (stereo not drawn)	0.8	7.8*	0.2	0.0	110.2	4.0	-1.0
O=c1ccsn1Cc1ccccc1	2.6	17.8*	1.1	0.7	99.5	-4.6	5.6*
O=C(Nc1ccccc1)Nc1cccc(C(F)(F)F)c1	-4.7	-1.3	3.7	1.6	100.7	-2.1	x
COC(=O)c1ccc2nc(-c3ccc(F)cc3)c(Cc3ccccc3C(F)(F)F)n2c1	x	-2.3	9.4	-0.5	x	7.8	x
O=C(CSc1nc2ccccc2n1Cc1ccccc1)N/N=C/c1ccccc1C(=O)O	1.0	-5.5	26.1	0.9	84.7	0.0	x
S=c1[nH]nc(-c2n[nH]c3c2CCC3)n1N=Cc1c2ccccc2cc2ccccc12	x	x	26.1	x	x	x	x
O=C(Nc1ccc2c(c1)OCCO2)C1c2ccccc2OCC(=O)N1CCc1c[nH]c2ccccc12 (stereo not drawn)	x	8.0*	7.8	-0.4	x	-2.0	-2.0
CC(C)(O)CN(CCCNC(=S)Nc1ccccc1)C(=S)Nc1ccccc1	-0.1	14.3*	1.3	-0.3	x	-2.6	-0.1
Cc1ccc(Cn2nnc3c2-c2ccccc2S(=O)(=O)N(C(C)(C)C)C3)cc1	x	x	-0.6	x	x	x	x
O=C(NNC(=S)NC(=O)c1ccccc1Cl)c1cccc([N+](=O)[O-])c1	-0.9	-1.6	4.5	2.8	106.5	-4.7	x
Cc1ccc(NC(=O)NNC(=O)CCn2nc(C)c([N+](=O)[O-])c2C)cc1C	x	x	0.9	x	x	x	x
CC[C@H](C)[C@@H](C(=O)NCCCCCCCCCCC(=O)N1CCNCC1)n1cc(CCCCN=C(N)N)nn1	0.3	9.3*	-2.3	0.3	106.2	-6.0	-0.3
O=[N+]([O-])c1cccc2c(N3CCCC3)ccnc12	2.5	19.6*	-2.6	1.8	109.7	-1.0	11.7*
COC(=O)c1[nH]c2ccccc2c1NC(=O)CN1CCN(C/C=C/c2ccccc2)CC1	1.6	-5.5	-6.0	-0.6	104.7	5.1	x
